The full ranking holds about 9,900 sequences; the median of “r (bound/input frequency ratio)” is about 0.7, and the highest 2% start at about 6.5. The sample as a whole holds a higher share of the highest values than the screen did.
B1: ENSMUSG00000032194.281|Kank2 (ssRNA)
RNA: GGGAGUUCUACAGUCCGACGAUCGCUUCGAUAUCCGCAUGCUAAUGAAUGGAUGGAUGGACAGGUGGGUGGAUGGAUGGGUGGACGGAUGAGUGUGGGGUGGGUGGAUGGAUAAAUGAGCAAUGGAUGAGAAACUGGGUUGGCUGGUGGGUAGAUGUCAUGAUGGAGUCUUUGCACGUGUAUGAAACAGAAAACCAAACUUCAGGACAGACAGCUGCUGGUGUCUCUGGAUGCUCACAGCCUAGGGCACAUUUGAAAGGUCGUGCUCUGAGCUGAGCCCUGAGUUCCAGCCUUGUAGCCAGCACUCUUGCGGUCGCACUAGUGUGGAAUUCUCGGGUGUCAAGG
B2: ENSMUSG00000032194.283|Kank2 (ssRNA)
RNA: GGGAGUUCUACAGUCCGACGAUCGCUUCGAUAUCCGCAUGCUAAUGGACAGGUGGGUGGAUGGAUGGGUGGACGGAUGAGUGUGGGGUGGGUGGAUGGAUAAAUGAGCAAUGGAUGAGAAACUGGGUUGGCUGGUGGGUAGAUGUCAUGAUGGAGUCUUUGCACGUGUAUGAAACAGAAAACCAAACUUCAGGACAGACAGCUGCUGGUGUCUCUGGAUGCUCACAGCCUAGGGCACAUUUGAAAGGUCGUGCUCUGAGCUGAGCCCUGAGUUCCAGCCUUGUAGCCAGCAAGGGAGUUUAUUCUCUUGCGGUCGCACUAGUGUGGAAUUCUCGGGUGUCAAGG
B3: ENSMUSG00000032194.228|Kank2 (ssRNA)
RNA: GGGAGUUCUACAGUCCGACGAUCGCUUCGAUAUCCGCAUGCUAGUCCUCUCAAGUCUCCCUGUCGUAUCCAGAUCACAGCUGAACCCACUGGGCCUUGGCGCCAAACCUCAGCAGGGCAGCAUUGAGACUCAUGGACUAAAGGAAAGUGUUCACUCUUCUAGACAAGUGGGUCUCUUGGUUUGAUGGAGUCUUACUCCGCUUGAGUUUUGUAGAAGGGGUUUGUCUAAGGCAUAGAGGCUUGGUUGGCAUAAGAAAAUAAGAUGGACAGAUGGAUGGGUGGAUGGAUGGAUGGCUGAUUGAGUCUCUUGCGGUCGCACUAGUGUGGAAUUCUCGGGUGUCAAGG
B4: ENSMUSG00000032194.287|Kank2 (ssRNA)
RNA: GGGAGUUCUACAGUCCGACGAUCGCUUCGAUAUCCGCAUGCUAGUGGACGGAUGAGUGUGGGGUGGGUGGAUGGAUAAAUGAGCAAUGGAUGAGAAACUGGGUUGGCUGGUGGGUAGAUGUCAUGAUGGAGUCUUUGCACGUGUAUGAAACAGAAAACCAAACUUCAGGACAGACAGCUGCUGGUGUCUCUGGAUGCUCACAGCCUAGGGCACAUUUGAAAGGUCGUGCUCUGAGCUGAGCCCUGAGUUCCAGCCUUGUAGCCAGCAAGGGAGUUUAUUUAAGGUUCUGGAAGCAUCAGCUAUCUCUUGCGGUCGCACUAGUGUGGAAUUCUCGGGUGUCAAGG
B5: ENSMUSG00000032194.289|Kank2 (ssRNA)
RNA: GGGAGUUCUACAGUCCGACGAUCGCUUCGAUAUCCGCAUGCUAGUGUGGGGUGGGUGGAUGGAUAAAUGAGCAAUGGAUGAGAAACUGGGUUGGCUGGUGGGUAGAUGUCAUGAUGGAGUCUUUGCACGUGUAUGAAACAGAAAACCAAACUUCAGGACAGACAGCUGCUGGUGUCUCUGGAUGCUCACAGCCUAGGGCACAUUUGAAAGGUCGUGCUCUGAGCUGAGCCCUGAGUUCCAGCCUUGUAGCCAGCAAGGGAGUUUAUUUAAGGUUCUGGAAGCAUCAGCUAUGACCCAAAGCACCUCUUGCGGUCGCACUAGUGUGGAAUUCUCGGGUGUCAAGG
B6: ENSMUSG00000032194.230|Kank2 (ssRNA)
RNA: GGGAGUUCUACAGUCCGACGAUCGCUUCGAUAUCCGCAUGCUACUCCCUGUCGUAUCCAGAUCACAGCUGAACCCACUGGGCCUUGGCGCCAAACCUCAGCAGGGCAGCAUUGAGACUCAUGGACUAAAGGAAAGUGUUCACUCUUCUAGACAAGUGGGUCUCUUGGUUUGAUGGAGUCUUACUCCGCUUGAGUUUUGUAGAAGGGGUUUGUCUAAGGCAUAGAGGCUUGGUUGGCAUAAGAAAAUAAGAUGGACAGAUGGAUGGGUGGAUGGAUGGAUGGCUGAUUGAGUGGGUGGGUGGGUCUCUUGCGGUCGCACUAGUGUGGAAUUCUCGGGUGUCAAGG
B7: ENSMUSG00000028439.220|Fam219a (ssRNA)
RNA: GGGAGUUCUACAGUCCGACGAUCGCUUCGAUAUCCGCAUGCUAUCCCUGAGCUCCUAAGCAAUUCCCAGGCUUCUCUAGGGCUUCAGUUCUCACAACUGGAAAAUAAAGAGUAGCUGACAUCACCGACAGAGUCUUUUCAUACCAGAAGGAAUUUCUUCACAGGAGUUUCUGCAAAAGACUAUGACAUCUGUGUGUCUGUGGUCUCACGAGGUACCUGGAGGUGUAUGUGCACGGACAUGGGAAGUACGUGAAGAUUUAUUUCGGGAAAAGUGGUGUGUGUGUAGCUGUACUGGGUGUCAUGUCUCUUGCGGUCGCACUAGUGUGGAAUUCUCGGGUGUCAAGG
B8: ENSMUSG00000004113.145|Cacna1b (ssRNA)
RNA: GGGAGUUCUACAGUCCGACGAUCGCUUCGAUAUCCGCAUGCUAAAAUAGCACAUGUAUGUAGAGAUGCGCUCAAGGGCCUGCCUUUCACCUACACUGUCACCAUAACAGGGACCAAAUCUGGAGGAUGUCCUUGCUGUUGAUUCUGGUUUUCAGUCACAACACUUUCACUGUUUGUCAUUUCUAUGUAGUUGAUCUAGAAAAAGCAGAAAUCAAAACAGGAAAGGAAAUGUUUGUGUAACUUUAAAAAAAAAGUCAACAUGUAGGAAGGUCUCCAUUUUGCAUUGUUUCUGUGUCUUGUAUGCCUCUUGCGGUCGCACUAGUGUGGAAUUCUCGGGUGUCAAGG
B9: ENSMUSG00000031028.502|Tub|9:15;46:52 (ssRNA)
RNA: GGGAGUUCUACAGUCCGACGAUCGCUUCGAUAUCCGCAUGCUACAAGUAAGCACACACCCUCUGGGAAGACAGGAGUCGGAAGCCAAGCACACACGCAACAGUCUGGAAGAGAGCUUUUGGUAAUCAUACCGUCUUCAGUGACAAGGCAACAAUGCUGUAAAGUGGGUUUGUUUGGUUUUGUUUUUUCUUUCUCUUUUAUGGAAAUGGCAGGUCUAUUUGCCUCAAACGUUAUGUAGAAGUAGUUCUAAGUUUAACAAGCAAUAGAGAUGACUGCUUAGCUAGGAUCUGCAGGGAGCUCUGCUCUCUUGCGGUCGCACUAGUGUGGAAUUCUCGGGUGUCAAGG

target: TDP-43 (Homo sapiens, UniProt Q13148 1-414); assay: RNA Bind-n-Seq with designed 260-mer pool; 25 mM Tris-HCl, 150 mM KCl, 3 mM MgCl2, BSA (printed 500 mg/mL), 20 units/mL SUPERase IN; pH not stated; 500 nM RNA pool, 1 h, 4 C; TDP-43 5, 50, 500 nM; high values mean tight binding; conditions: protein: recombinant; tags: SBP (GST cleaved off with PreScission; pGEX-GST-SBP)
Sequence (Q13148 whole entry): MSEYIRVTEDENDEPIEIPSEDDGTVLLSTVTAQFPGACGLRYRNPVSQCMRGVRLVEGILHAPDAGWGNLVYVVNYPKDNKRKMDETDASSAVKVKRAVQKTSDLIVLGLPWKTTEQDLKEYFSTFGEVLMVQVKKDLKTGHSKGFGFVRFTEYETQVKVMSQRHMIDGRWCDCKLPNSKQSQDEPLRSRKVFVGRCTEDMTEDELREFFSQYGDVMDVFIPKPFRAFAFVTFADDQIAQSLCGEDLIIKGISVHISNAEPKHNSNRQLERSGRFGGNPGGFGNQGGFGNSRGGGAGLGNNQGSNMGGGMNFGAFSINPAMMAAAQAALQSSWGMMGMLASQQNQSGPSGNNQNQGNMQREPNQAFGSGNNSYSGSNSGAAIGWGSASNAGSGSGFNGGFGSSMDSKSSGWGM
Outline: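 In 25 mM Tris-HCl, 150 mM KCl, 3 mM MgCl2, BSA and SUPERase IN, 500 nM of an in vitro-transcribed 260-nt 3′ UTR oligo pool was incubated for 1 h at 4 °C with SBP-tagged TDP-43 (5, 50 or 500 nM) captured on streptavidin beads. RNA remaining after washes was biotin-eluted, reverse transcribed, PCR-amplified and sequenced. Binding, R, is the bound-sample abundance of each oligo, normalized to mapped reads, divided by its abundance in input. Each duplicate used a separate, independent protein batch.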

Binder	binding signal
B1	6.24 R (bound/input frequency ratio)
B2	3.66 R (bound/input frequency ratio)
B3	7.26 R (bound/input frequency ratio)
B4	5.94 R (bound/input frequency ratio)
B5	3.69 R (bound/input frequency ratio)
B6	4.66 R (bound/input frequency ratio)
B7	6.53 R (bound/input frequency ratio)
B8	0.241 R (bound/input frequency ratio)
B9	0.277 R (bound/input frequency ratio)

From PMC12864922, “TDP-43 directly inhibits mRNA accumulation in neurites through modulation of mRNA stability”
